MEKK2mut PB1 HTS: signal of MEK5 binding to mutant human MEKK2 PB1 domain; bead flow cytometry, Alexa488-MEK5 binding to MEKK2 mutant; percent response, % at 10 µM; 290,000 compounds, 0.35% hits; AID 1530; in the data active means percent response above about 24%, passing the limit was not always enough
MEKK2 WT-MEK5: raises or lowers MEK5 binding to wildtype human MEKK2 PB1 domain; Q9Y2U5; bead flow cytometry, Alexa488-MEK5 binding to MEKK2 WT; actives lie on both sides; binding response (% of control), % at 10 µM; 290,000 compounds, 1.1% hits; AID 1531; in the data active means binding response below about 67% or above about 130%
MEKK3 PB1 HTS: MEKK3-MEK5 PB1 interaction, increase or decrease | Q99759 | bead-based flow cytometry, Alexa488-MEK5 binding to MEKK3; actives lie on both sides; 0 = blocked by unlabeled MEK5, 100 = vehicle | binding response (% of control), % at 10 µM | 290,000 compounds, 1.4% hits;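 active means binding response more than 3 SD above or below the average of its plate-row segment, actives on both sides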;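 further: Alexa488 bead fluorescence after subtracting the streptavidin-only scavenger bead signal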
NRP1-CendR mod: alters CendR peptide binding to human NRP-1 | O14786 | FAM-RPARPAR peptide binding to NRP-1, fluorescence polarization | inhibition, % at 25 µM | 360,000 compounds, 0.85% hits | AID 602438;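 active means inhibition or corrected inhibition above about 18%, plus a signal ratio from 0.5 to 1.5, limit read from the data, passing the limit was not always enough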
Target sequence (O14786 whole entry, looked up): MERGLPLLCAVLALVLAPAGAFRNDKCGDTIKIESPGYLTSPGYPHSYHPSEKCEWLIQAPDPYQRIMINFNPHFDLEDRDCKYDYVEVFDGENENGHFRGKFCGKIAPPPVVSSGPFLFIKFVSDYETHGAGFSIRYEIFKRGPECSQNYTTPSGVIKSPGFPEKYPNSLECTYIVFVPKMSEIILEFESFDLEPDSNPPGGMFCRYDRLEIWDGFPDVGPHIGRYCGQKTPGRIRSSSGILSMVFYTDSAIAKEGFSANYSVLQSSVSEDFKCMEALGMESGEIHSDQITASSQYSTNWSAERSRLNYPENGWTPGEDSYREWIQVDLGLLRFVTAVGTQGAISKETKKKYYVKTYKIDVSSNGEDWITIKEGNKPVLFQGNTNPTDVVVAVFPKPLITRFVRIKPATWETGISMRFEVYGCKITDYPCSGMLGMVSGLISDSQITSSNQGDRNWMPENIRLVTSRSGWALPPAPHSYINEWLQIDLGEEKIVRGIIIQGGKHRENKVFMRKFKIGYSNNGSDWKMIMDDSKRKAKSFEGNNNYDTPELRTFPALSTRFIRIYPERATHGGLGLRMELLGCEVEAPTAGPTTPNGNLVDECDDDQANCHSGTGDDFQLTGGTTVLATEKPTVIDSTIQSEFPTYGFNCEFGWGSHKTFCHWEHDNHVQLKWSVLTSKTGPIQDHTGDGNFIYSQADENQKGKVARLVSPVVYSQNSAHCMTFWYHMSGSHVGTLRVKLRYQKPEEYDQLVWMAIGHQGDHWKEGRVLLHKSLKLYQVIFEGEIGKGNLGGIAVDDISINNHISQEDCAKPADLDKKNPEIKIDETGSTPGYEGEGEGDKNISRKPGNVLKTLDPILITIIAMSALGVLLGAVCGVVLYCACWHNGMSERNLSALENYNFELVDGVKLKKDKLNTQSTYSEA
SKN-1 inh: C. elegans SKN-1 inhibition; 360,000 compounds, 0.49% hits; C. elegans VP596 Pgst-4::GFP/RFP ratio, acrylamide-induced, 24 h; inhibition, % at 21.8 µM;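 active means interference check ratio from 0.5 to 1.5 plus GFP to RFP signal ratio inhibition reaching or exceeding a fixed threshold, cut at about 30% in these data, passing the limit was not always enough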
A number is an active result; – = inactive; · = not tested or not shown; [ ] = another dose, or the depositor's remark. In the library only some 3.2% were active in any assay of this set; here they are far more common.

SMILES	MEKK2mut PB1 HTS	MEKK2 WT-MEK5	MEKK3 PB1 HTS	NRP1-CendR mod	SKN-1 inh
C/C=C(\C)C(=O)NCCN1C2=NC[C@@H](C)N2C[C@H]1Cc1ccc(O)cc1	–	–	–	–	–
Cc1nnc(SCCn2c(Br)nc3c2c(=O)n(C)c(=O)n3C)s1	–	–	–	–	–
COc1cc(C2C(C(=O)OC(C)C)=C(C)Nc3[nH]c(=O)[nH]c(=O)c32)ccc1O (stereo not drawn)	–	70.0[inhibitor]	61.0[inhibitor]	–	–
COc1ccc(OC)c(NC(=O)Nc2ccc(O)c3ccccc23)c1	·	·	·	25.2	–
Oc1ccc2c(c1)OCC1(O)Cc3cc(O)c(O)cc3C21 (stereo not drawn)	·	·	·	–	–
Cc1ccc(C(=O)CCC(=O)Nc2cccc(C(F)(F)F)c2)cc1C	–	–	–	–	–
FC(F)(F)c1ccccc1Cc1c(-c2cccc(Cl)c2)nc2c3ccccc3ccn12	·	·	·	–	–
CCC(C)(C)c1ccc(Oc2ccc(N)cc2)cc1	–	–	–	43.6	–
CC(C)=CCC/C(C)=C/CNC(=O)C[C@H]1C[C@H](C(=O)N(C(C)C)C(C)C)[C@@]2(C)c3[nH]c4ccc(Cl)cc4c3CCN2C1=O	·	·	·	27.1	–
NC(=O)c1nsc(C(=O)N(c2cccc(F)c2)C(C(=O)NC2CCCC2)c2ccco2)c1N (stereo not drawn)	–	0.0[inhibitor]	1.0[inhibitor]	–	–
O=C(CCN1CCCCCC1)Nc1ccccc1F	–	–	–	–	49
CCC(=O)N1CCCC(C(=O)Nc2ccc3cn[nH]c3c2)CC1 (stereo not drawn)	·	·	·	–	–
O=C(CN1C(=O)c2ccccc2S1(=O)=O)NCCSCc1c(F)cccc1Cl	–	–	–	24	–
O=C(CCCCCn1c(=S)[nH]c2ccc(N3CCOCC3)cc2c1=O)NC1CCN(Cc2ccccc2)CC1	–	–	–	–	–
CCc1nccn1CCC(=O)NC1CCCc2c1cnn2-c1ccc(F)cc1F (stereo not drawn)	–	66[inhibitor]	71[inhibitor]	–	–
CC(C)c1nc(-c2ccc([N+](=O)[O-])cc2)cs1	–	–	–	–	53
CCn1c(SCC(=O)N2CCN(c3ccc(F)cc3)CC2)nc2ccccc2c1=O	–	–	–	29.0	–
NC(=O)N1c2ccccc2CC(=O)c2ccccc21	–	–	–	35	–
COc1ccc(/C=C/C(=O)c2cc(F)ccc2OC(=O)c2ccccc2C)cc1OC	–	–	150.0	–	–
CCOC(=O)c1nc2cc3n(c(CC(C)C)c-2c1C)CC(C)=C3C	–	–	–	–	–
O=C(/C=C/c1ccc2c(c1)OCO2)Nc1nc(-c2ccc(F)cc2F)cs1	–	–	–	·	·
COc1cc(CN2C[C@@H](CO)O[C@@H](n3cnc4c(N(C)C)ncnc43)C2)cc(OC)c1OC	·	·	·	–	–
CN(Cc1ccccc1)C(=O)c1[nH]cnc1C(=O)Nc1ccccc1F	·	·	·	–	–
COc1ccc(N=Nc2ccc3ccccc3c2)c(O)c1	–	–	–	–	33
Cc1cccc(COc2ccc(S(=O)(=O)N3CCOCC3)cc2[N+](=O)[O-])c1	·	·	·	20	–
SMILES	MEKK2mut PB1 HTS	MEKK2 WT-MEK5	MEKK3 PB1 HTS	NRP1-CendR mod	SKN-1 inh
O=C(NCCS(=O)(=O)N1CCN(c2ccccc2)CC1)c1ccccc1F	·	·	·	–	–
CC(=O)CSc1nnc(-c2ccc(S(=O)(=O)N3CCCC3)cc2)n1C	–	–	–	25.2	–
COC(=O)c1ccc2nc(-c3ccc(C#N)cc3)c(Cc3cccc(F)c3)n2c1	·	·	·	–	–
CCN(CC)CCN(C(=O)c1ccc2c(c1)CCCC2)c1nc2ccc(C)cc2s1	31	148	–	–	–
COc1ccccc1P(=O)(c1ccccc1)c1ccc([N+](=O)[O-])cc1 (stereo not drawn)	–	–	–	–	–
COC(=O)c1ccc(N/C=C\C(=O)c2ccc3c(c2)OCO3)cc1	–	–	–	22	–
CC1(OC(=O)CCc2ccccc2)C(=O)C=C2C=C3CCCN3C=C2C1=O (stereo not drawn)	–	–	–	48	–
CN1CCc2cc3c(c4c2[C@H]1[C@H](O)c1ccccc1-4)OCO3	–	–	–	47	–
COc1ccc(Cl)cc1C=CC=Nc1ccccc1O	·	·	·	–	–
C[C@H](NC(=O)C[C@@H]1C=C[C@@H](NC(=O)CN2CCOCC2)[C@@H](CO)O1)c1ccccc1	·	·	·	–	–
COCCNC(=O)CN1C(=O)/C(=C/c2ccccc2)Oc2ccc(C(C)(C)C)cc21	–	–	–	–	–
Cc1ccc(C)c(OCCC(=O)N2CCN(S(=O)(=O)c3ccc([N+](=O)[O-])cc3)CC2)c1	·	·	·	–	–
CC1CCN(C(=O)c2nc[nH]c2C(=O)N2CCc3ccccc3C2)CC1	·	·	·	29	–
COc1ccc(Br)cc1CSC(=N)N	–	–	–	–	–
CCCCCCOc1ccc(C(=O)O)cc1	–	–	–	–	–
Cc1ccc(C(C)(C)C)cc1S(=O)(=O)Nc1nc2ccccc2nc1Cl	–	–	–	–	–
CN(CCO)C(=O)c1c(NC(=O)c2ccccc2)sc2c1CCCC2	–	–	–	–	–
Cc1ccc(NS(=O)(=O)c2c(C(=O)N3CCCCCC3)c(C)n(C)c2C)c(C)c1	–	–	–	26	–
CN1\C(=C/C=C/C=C/C=[N+](C)C)C(C)(C)c2ccccc21	–	-3.0	–	–	–
O=C(C=Cc1ccccc1)c1ccc([N+](=O)[O-])cc1	·	·	·	18	–
COc1ccc(CN2CCN(C(=O)c3ccccc3C(=O)c3ccccc3)CC2)cc1F	·	·	·	–	–
Cc1ccc(CC2(C)C(=O)Nc3c(Cl)ccc(Cl)c32)cc1 (stereo not drawn)	·	·	·	–	–
COC(=O)c1c(C)c2c(C)cc3ccccn3c-2c1C(=O)OC	–	–	–	35	–
O=C1C=C(c2ccc(OC(F)(F)F)cc2)C[C@@H](c2ccc(Cl)cc2)C1	·	·	·	–	–
COc1ccc(S(=O)(=O)N2CCN(C(=O)Nc3ccccc3OC)CC2)cc1	–	–	–	–	–
Cc1nnc(SCCOc2ccccc2)s1	–	–	–	50.9	–
CC(C)=CCNc1ncnc2c1c(C#N)cn2C1OC(CO)C(O)C1O (stereo not drawn)	·	·	·	26.2	–
CCN(CC)c1ccc(C(=O)NNC(=O)CNC(=O)c2cccs2)cc1	·	·	·	–	–

From PubChem BioAssay
